The source of these data is PubChem BioAssay.

The nature of assay [1]: inhibitors of TNFa-induced NFkB p65 translocation, primary screen, imaging, HUVEC, MLSMR starter and 10KST1 sets (AID 438).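 Also: compound added about 3h40 before a 20 min TNFalpha stimulation.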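 As to inhibition: signal is the nuclear over cytoplasmic p65 intensity ratio per well.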 The note with it: HUVEC TNFa-induced p65 nuclear translocation; cell count: measured here: nuclei count (cytotoxicity indicator), at 2.08 µM; inhibition: at 2 µM, stronger effect = higher value, 0% TNFa-plus-vehicle, 100% no-TNFa wells.
Assay [2] is described as follows: reduction of polyQ htt aggregates in cells – imaging, exon1htt(103Q)mCFP cells, high-content imaging, primary screen (AID 483;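 active = visual image review flags a hit and inhibition of aggregation exceeds 20%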;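 also: compound exposure lasted 3 days before fixation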;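 as to nuclei count: percent of the per-plate median nuclei count of sample wells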). The note with it: exon1htt(103Q)mCFP cell line, aggregate imaging, at 2 µM; inhibition of aggregation: stronger effect = higher value; nuclei count: measured here: cell count, toxicity.
Assay [3] can be described thus: endothelial E-selectin expression blockers – imaging, HUVEC, immunofluorescence, MLSMR starter and 10KST1 sets, primary screen (AID 487;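 active = visually confirmed hit in the image check and inhibition above 20%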;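 as to inhibition: signal is fraction of cell area covered by stained E-selectin grains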;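 as to nuclei count: 100% = median nuclei count of all wells on the same plate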). The note with it: HUVEC TNFalpha-induced E-selectin immunofluorescence imaging, at 2 µM; inhibition: stronger effect = higher value; nuclei count: measured here: cell number, toxicity.
Assay [4] has as its target Voltage-gated potassium channel subunit beta-2 (Rattus norvegicus) (UniProt P62483). Description: inhibitors of rat Kvbeta2 reductase activity – biochemical, NADPH fluorescence, primary screen (AID 622;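 active = fluorescence slope higher than the sample average by over 3 SD, cut at about -0.22 in these data, passing the limit was not always enough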;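 also: slope of raw intensity against log time taken from 70 to 1610 s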). The note with it: recombinant KvBeta, 4-cyanobenzaldehyde reduction, at 10 µM, stronger effect = higher value.
Assay [5] has the same target. Description: enhancers of rat Kvbeta2 NADPH turnover – biochemical, NADPH fluorescence, primary screen (AID 623;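 active = NADPH fluorescence slope more negative than the mean of all samples by about 3 SD, 99.7% confidence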;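 also: fluorescence intensity change per second fitted from 20 to 320 s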). The note with it: Recombinant KvBeta, NADPH fluorescence decrease slope, 10 min; at 10 µM; stronger effect = lower value.
Assay [6] concerns the target Alpha-2C adrenergic receptor (Homo sapiens) (UniProt P18825). Description: compounds altering alpha2C-coupled GIRK flux – cell-based, HEK293 alpha2C/GIRK1/2, thallium flux, primary screen (AID 624;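 active = fluorescence slope after compound addition differing from the mean of all screened samples at 99.7% confidence, in either direction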;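 also: slope of fluorescence ratio to pre-addition baseline per second over 15 to 24 s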). The note with it: thallium flux BTC fluorescence, at 10 µM, actives lie on both sides.
The nature of assay [7]: blockers of RIG-like receptor reporter activation – cell-based, Sendai virus stimulus, luciferase, 10K MLSCN set, TLR/RLR signaling modifier project, primary screen (AID 602276;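 active = inhibition at or above 50% at 10 µM; inactive = inhibition below 50%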;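 also: firefly luciferase from ISG56 promoter only with Renilla not read in this screen; 0% = Sendai virus plus DMSO and 100% = medium plus DMSO without virus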). The note with it: HEK293 RL24 IRF3 luciferase reporter, at 10 µM, stronger effect = higher value.
A short description of assay [8]: TLR3 IRF3 reporter activation blockers – cell-based, poly I:C stimulus, luciferase, 10K MLSCN set, primary screen (AID 602277;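 active = inhibition of the reporter signal at or above 50%; inactive = inhibition below 50%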). The note with it: HEK293-TLR3 RL24 IRF3 luciferase reporter, at 10 µM, stronger effect = higher value.

Activity calls are given as the source filed them.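 The calls were made as follows, unless noted: active = inhibition above 20% together with a positive visual image hit; inconclusive = visual image hit but inhibition not above 20%; inactive = no visual image hit.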

Sequence of Voltage-gated potassium channel subunit beta-2 (Rattus norvegicus) (P62483 whole entry, looked up): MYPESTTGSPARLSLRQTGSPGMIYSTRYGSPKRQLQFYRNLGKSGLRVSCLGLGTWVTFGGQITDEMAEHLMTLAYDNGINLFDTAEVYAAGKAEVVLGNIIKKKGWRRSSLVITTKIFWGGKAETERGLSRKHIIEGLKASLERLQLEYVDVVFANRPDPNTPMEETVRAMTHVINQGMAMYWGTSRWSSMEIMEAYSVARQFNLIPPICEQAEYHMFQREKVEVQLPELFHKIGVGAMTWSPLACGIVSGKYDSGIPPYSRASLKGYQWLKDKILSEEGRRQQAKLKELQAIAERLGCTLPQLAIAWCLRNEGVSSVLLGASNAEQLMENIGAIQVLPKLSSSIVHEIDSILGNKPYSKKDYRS
Sequence of Alpha-2C adrenergic receptor (Homo sapiens) (P18825 whole entry, looked up): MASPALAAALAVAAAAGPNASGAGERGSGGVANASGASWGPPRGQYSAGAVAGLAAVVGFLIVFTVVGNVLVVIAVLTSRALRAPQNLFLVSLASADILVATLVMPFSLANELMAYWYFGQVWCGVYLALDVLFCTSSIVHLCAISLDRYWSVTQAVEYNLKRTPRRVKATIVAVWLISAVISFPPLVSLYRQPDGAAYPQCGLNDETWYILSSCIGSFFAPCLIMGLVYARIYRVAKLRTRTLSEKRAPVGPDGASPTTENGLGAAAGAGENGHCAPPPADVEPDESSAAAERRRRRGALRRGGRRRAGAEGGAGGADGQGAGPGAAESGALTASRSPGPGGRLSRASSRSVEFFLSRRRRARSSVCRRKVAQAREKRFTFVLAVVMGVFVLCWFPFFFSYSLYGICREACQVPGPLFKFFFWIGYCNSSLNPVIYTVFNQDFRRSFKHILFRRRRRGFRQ

On to `COc1cc(C2C(C#N)=C(N)OC3=C2C(=O)CC(C)(C)C3)ccc1OC(=O)N1CCOCC1` (stereo not drawn), for which, in assay [1], the cell count was 482. Further, the inhibition in assay [1] is -36.6% (inactive); in assay [3], -75% (inactive); in assay [7], -15.1% (inactive); in assay [8], 11.1% (inactive). Moreover, the inhibition of aggregation in assay [2] was 13.8% (inactive). For the same molecule, the figures for the nuclei count in assay [2] and in assay [3] were 86.6% and 112%, respectively. Further, the fluorescence slope in assay [4] is -0.511 (inactive). Moreover, in assay [5], the NADPH fluorescence slope is 1.1e-05 (inactive). Also, the slope in assay [6] was 0.00692 (inactive).

In the case of `COc1ccccc1C(=O)NC(C)C(c1cccs1)N1CCN(C)CC1` (stereo not drawn), the cell count in assay [1] amounted to 547. Besides, the inhibition in assay [1] is -1.6% (inactive); in assay [3], -38.9% (inactive); in assay [7], -13.5% (inactive); in assay [8], -8.87% (inactive). The inhibition of aggregation in assay [2] is 0.7% (inactive). Besides, the nuclei count was determined as 106% in assay [2] and 114% in assay [3]. Further, in assay [4], the fluorescence slope is -0.394 (inactive). Besides, the NADPH fluorescence slope in assay [5] is 1.2e-06 (inactive). Also, the slope in assay [6] was 0.00389 (inactive).

Take `O=C(CC1Oc2ccccc2NC1=O)NCCCN1CCOCC1` (stereo not drawn): in assay [1], the cell count is 620. The inhibition in assay [1] was 6.1% (inactive); in assay [3] it was 24.8% (inactive); in assay [7], 8.81% (inactive); in assay [8], 38.3% (inactive). Moreover, the inhibition of aggregation in assay [2] was -1.6% (inactive). Moreover, the nuclei count in assay [2] is 112%; in assay [3], 100%. Moreover, in assay [4], the fluorescence slope is -0.56 (inactive). Also, the NADPH fluorescence slope in assay [5] is -1.9e-05 (inactive). The slope in assay [6] is 0.00542 (inactive).

In the case of `O=C(Nc1ccc(SC(F)F)cc1)c1ccc2nccnc2c1`, in assay [1], the cell count was found to be 823. Besides, the inhibition in assay [1] was -1.3% (inactive); in assay [3], 55.1% (active); in assay [7], -15% (inactive); in assay [8] it was -139% (inactive). In assay [2], the inhibition of aggregation is 14.5% (inactive). For the same molecule, the nuclei count came out at 101% in assay [2] and 95% in assay [3]. The fluorescence slope in assay [4] was -0.39 (inactive). Also, the NADPH fluorescence slope in assay [5] is 2e-05 (inactive). Also, the slope in assay [6] is 0.00714 (inactive).

With `C=CCn1c(COc2cccc(C)c2)nnc1SCC(=O)NC(=O)NCc1ccco1`, in assay [1], the cell count was found to be 365. Besides, the inhibition in assay [1] is -10.6% (inactive); in assay [3], 6.1% (inactive); in assay [7], 16.1% (inactive); in assay [8], 30.1% (inactive). For the same molecule, in assay [2], the inhibition of aggregation is 23.8% (inactive). Moreover, the nuclei count came to 86.7% in assay [2] and 113% in assay [3]. The fluorescence slope in assay [4] was -0.405 (inactive). In assay [5], the NADPH fluorescence slope was 3.1e-05 (inactive). Moreover, the slope in assay [6] is 0.00673 (inactive).

Regarding `Cc1[nH]c2c(C)cccc2c(=O)c1Br`, the cell count in assay [1] was 440. For the same molecule, the inhibition in assay [1] was 6.7% (inactive); in assay [3], 30.1% (inactive); in assay [7] it was 14.8% (inactive); in assay [8], 7.69% (inactive). The inhibition of aggregation in assay [2] is 12.7% (inactive). Besides, the nuclei count in assay [2] was determined as 106%; in assay [3], 85.5%. The fluorescence slope in assay [4] is -0.584 (inactive). For the same molecule, the NADPH fluorescence slope in assay [5] is -7.5e-05 (inactive). For the same molecule, the slope in assay [6] is 0.0031 (inactive).

`CC1CCN(S(=O)(=O)c2ccc3[nH]c(=O)cc(C(=O)O)c3c2)CC1`: in assay [1], the cell count came out at 323. Moreover, the inhibition is -20.8% (inactive) in assay [1], -20% (inactive) in assay [3], -2.34% (inactive) in assay [7] and 13% (inactive) in assay [8]. Also, the inhibition of aggregation in assay [2] was 8.5% (inactive). The results for the nuclei count in assay [2] and in assay [3] were 129% and 104%, respectively. Moreover, the fluorescence slope in assay [4] is -0.463 (inactive). For the same molecule, the NADPH fluorescence slope in assay [5] is -0.000161 (inactive). In addition, the slope in assay [6] was 0.00662 (inactive).

For the molecule `CCOC(=O)n1c(SCC(=O)N(CC)CC)nc2ccccc21`, the cell count in assay [1] was 522. The inhibition in assay [1] was 1% (inactive); in assay [3] it was 44.9% (inactive); in assay [7], 0.265% (inactive); in assay [8] it was -26.4% (inactive). In addition, in assay [2], the inhibition of aggregation was 10.7% (inactive). In addition, the nuclei count in assay [2] stood at 102%; in assay [3] it was 93.9%. Besides, in assay [4], the fluorescence slope is -0.597 (inactive). For the same molecule, in assay [5], the NADPH fluorescence slope was -4.3e-05 (inactive). In assay [6], the slope is 0.00594 (inactive).

On to `O=C(C1CCCO1)N1CCc2ccccc21` (stereo not drawn), for which the cell count in assay [1] was 445. Moreover, the inhibition in assay [1] was 6% (inactive); in assay [3] it was -32.9% (inactive); in assay [7], 9.45% (inactive); in assay [8] it was 36.8% (inactive). In addition, in assay [2], the inhibition of aggregation was -16.9% (inactive). Besides, the nuclei count in assay [2] and in assay [3] was 108% throughout. Also, the fluorescence slope in assay [4] is -0.404 (inactive). Moreover, the NADPH fluorescence slope in assay [5] is 5.9e-05 (inactive). The slope in assay [6] is 0.00647 (inactive).

For `Cc1cccc(C(=O)N(C)c2nnc(-c3ccncc3)s2)c1`, the cell count in assay [1] was 346. The inhibition is -10.7% (inactive) in assay [1], 34.2% (inactive) in assay [3], -6.14% (inactive) in assay [7] and -18% (inactive) in assay [8]. In assay [2], the inhibition of aggregation was 6.1% (inactive). Also, the figures for the nuclei count in assay [2] and in assay [3] were 74.3% and 102%, respectively. The fluorescence slope in assay [4] is -0.546 (inactive). Also, the NADPH fluorescence slope in assay [5] was 9.6e-06 (inactive). Further, the slope in assay [6] was 0.0064 (inactive).

As for `Oc1ccc(C=Nc2cccc3ncccc23)c(O)c1`, the cell count in assay [1] stood at 682. Also, the inhibition in assay [1] was -40.5% (inactive); in assay [3], -138% (inactive); in assay [7], 11.3% (inactive); in assay [8] it was 17.3% (inactive). Besides, the inhibition of aggregation in assay [2] was -10% (inactive). Also, the values for the nuclei count in assay [2] and in assay [3] were 111% and 118%, respectively. The fluorescence slope in assay [4] was -0.483 (inactive). In addition, the NADPH fluorescence slope in assay [5] was -2.5e-05 (inactive). Also, the slope in assay [6] was 0.00472 (inactive).

In the case of `CC1Cc2nc(SCC(=O)N3CCCc4ccccc43)n(C)c(=O)c2S1` (stereo not drawn), the cell count in assay [1] was found to be 647. Also, the inhibition in assay [1] was 0.5% (inactive); in assay [3] it was 5.3% (inactive); in assay [7], 6% (inactive); in assay [8], 20.4% (inactive). For the same molecule, the inhibition of aggregation in assay [2] was -0.9% (inactive). In addition, the nuclei count in assay [2] amounted to 46.7%; in assay [3], 118%. In addition, the fluorescence slope in assay [4] was -0.543 (inactive). Further, the NADPH fluorescence slope in assay [5] was -1.5e-05 (inactive). The slope in assay [6] is 0.00618 (inactive).

With `O=C(CSc1nnc(SCc2ccc(Cl)cc2)s1)N1CCN(C(=O)c2ccco2)CC1`, the cell count in assay [1] was found to be 236. The inhibition in assay [1] was 42.2% (active); in assay [3], -194% (inactive); in assay [7], -1.92% (inactive); in assay [8], -7.44% (inactive). Besides, the inhibition of aggregation in assay [2] was -21.7% (inactive). In addition, the nuclei count in assay [2] was determined as 116%; in assay [3], 152%. Moreover, the fluorescence slope in assay [4] is -0.519 (inactive). Further, the NADPH fluorescence slope in assay [5] is -0.000144 (inactive). Further, the slope in assay [6] was 0.00593 (inactive).
